PABP polyA inh – blocks human PABP binding to poly(A) RNA; fluorescence polarization; inhibition, % at 35 µM; 290,000 compounds, 1% hits;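 note: calls also rest on retests at 20 µM and on dose response follow-up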
PERK inhibitor – blocks human PERK kinase; Q9NZJ5; CHO PERK-DD fusion, SEAP luminescence translation reporter; inhibition, % at 5.6 µM; 220,000 compounds, 0.17% hits;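 active = inhibition above the mean inhibition of all tested compounds plus 3 SD, set separately per screening campaign, cut at about 2.9% in these data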;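 note: PERK kinase domain activated by AP20187 dimerizer at 100 nM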
eIF4H inh – inhibitors of RNA binding by human eIF4H. AID 2012. 290,000 compounds, 0.94% hits. eIF4H fluorescence polarization binding assay. inhibition, % at 35 µM. Q15056;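 note: calls also rest on retests at 20 µM and on dose response follow-up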
MLLE-PAM2 inh – inhibitors of microRNA-mediated deadenylation, human PABP1 MLLE binding. 360,000 compounds, 0.36% hits. P11940. GST-MLLE / FITC-PAM2 fluorescence polarization. inhibition, % at 20 µM. AID 588489; in the data active = inhibition above about 35%, passing the limit was not always enough
M18AAP inhibitor – blocks P. falciparum M18 aspartyl aminopeptidase | recombinant PfM18AAP, H-Glu-NHMec fluorogenic cleavage | inhibition, % at 7.35 µM | 290,000 compounds, 1.2% hits;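 active = inhibition above the campaign mean inhibition over all tested compounds plus 3 SD, cut at about 28% in these data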
eIF4E 4G PPI – inhibitors of eIF4E and eIF4G interaction in translation initiation; P63073+Q04637; TR-FRET eIF4E-eIF4GI(517-606) binding, 2 h; inhibition, % at 21.7 µM; 220,000 compounds, 0.37% hits; AID 782;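 active = inhibition above about 30%, limit read from the data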
Each line names hits and unclear results; the compound was inactive in the other large screens; [ ] = remark or other dose. This is a sample that favours compounds with a hit; in the whole collection about 2.4% have one here. Unless noted, the rule behind the calls is not given here.

COC(=O)c1ccc(/C=C(\C#N)c2nc3ccccc3s2)cc1	PABP polyA inh 20.5, eIF4H inh inconclusive
Cc1oc(-c2cccc(Cl)c2)nc1CN1CCC(C(=O)NCc2ccco2)CC1	none
CC(C)CC(C(=O)Nc1oc(-c2ccco2)c(-c2ccco2)c1C#N)N1C(=O)c2ccccc2C1=O (stereo unspecified)	PABP polyA inh 78, eIF4H inh 82
CCOc1ccc(C(=O)NCCCCNC(=O)c2ccc(OCC)cc2)cc1	none (no result: PERK inhibitor, eIF4E 4G PPI)
CC1CCc2c(sc3nc(CSc4ncn[nH]4)[nH]c(=O)c23)C1 (stereo unspecified)	M18AAP inhibitor 56
Cc1cccc(C)c1NC(=O)CN1C(=O)S/C(=C\c2cccn2-c2cccc(C(=O)O)c2)C1=O	PABP polyA inh 36, eIF4H inh 80
O=c1c2ccccc2n2c(-c3ccc(F)cc3)nnc2n1Cc1ccccc1	PABP polyA inh active, eIF4H inh 53
COc1ccccc1CCC(=O)Nc1ccc2c(c1)c(=O)n(C)n2C	none (no result: PABP polyA inh, PERK inhibitor, eIF4H inh, M18AAP inhibitor, eIF4E 4G PPI)
COc1cc(-c2ccc(Nc3ccccc3C(=O)O)c(OC)c2)ccc1Nc1ccccc1C(=O)O	PABP polyA inh 94.2, eIF4H inh 91.0, eIF4E 4G PPI 77.8
COCCNC(=O)CCC1CCN(Cc2ccc(-c3ccccc3)cc2)CC1	none (no result: PERK inhibitor, eIF4E 4G PPI)
OC(c1ccc(Cl)c(F)c1)c1ncc(-c2cccc(C(F)(F)F)c2)[nH]1 (stereo unspecified)	none (no result: PABP polyA inh, PERK inhibitor, eIF4H inh, M18AAP inhibitor, eIF4E 4G PPI)
Cn1nnnc1SCc1nc2scc(-c3ccccc3)c2c(=O)[nH]1	none
CCOC(=O)Cc1csc(NC(=O)c2sc3nc4cc(C)ccc4cc3c2N)n1	PABP polyA inh active, eIF4H inh inconclusive
O=c1oc2c3c4c(cc2s1)CCCN4CCC3	PABP polyA inh 122, eIF4H inh 122, MLLE-PAM2 inh 74
O=C(Nc1ccccc1C(F)(F)F)C1CCN(C(=O)Cc2ccccc2)CC1	none (no result: PERK inhibitor, eIF4E 4G PPI)
O=C(NNc1nc(-c2ccccc2)cs1)c1ccccc1	none
CN(c1ccccc1)S(=O)(=O)c1ccc(Cl)c(C(=O)NCc2ccccc2CN2CCCC2)c1	none (no result: PABP polyA inh, PERK inhibitor, eIF4H inh, M18AAP inhibitor, eIF4E 4G PPI)
Cc1ccccc1NC(=O)Cn1nnc2c(cnn2-c2ccc(F)cc2)c1=O	eIF4E 4G PPI 41.2[fluorescence artefact?]
O=C(/C=C/c1ccc([N+](=O)[O-])cc1)Nc1ncc([N+](=O)[O-])s1	none
Cn1nnc2c(C(N)=O)ncn2c1=O	MLLE-PAM2 inh 39.3
C=CCn1c(SCC(C)=O)nc2scc(-c3ccco3)c2c1=O	PABP polyA inh 43.6, eIF4H inh 67.1 (no result: PERK inhibitor, eIF4E 4G PPI)
CCOc1cccc(C(=O)Nc2ccccc2C(=O)N2CCOCC2)c1	none (no result: PERK inhibitor, eIF4E 4G PPI)
CC(=C\c1ccco1)/C=C1/SC(=S)N(CC(=O)O)C1=O	PABP polyA inh 66, eIF4H inh 87
C=CCN1C=C2C(=O)C(C)(OC(=O)CC)C(=O)C=C2C=C1CCCC (stereo unspecified)	PABP polyA inh 42.2, eIF4E 4G PPI 97.0 (no result: PERK inhibitor, M18AAP inhibitor)
Cc1[nH]c2ccccc2c1/C=N/Nc1ccccn1	none (no result: MLLE-PAM2 inh)
CC(=O)N(C)C1=C(N2CCOCC2)C(=O)c2ccccc2C1=O	none
CCOC(=O)C1C(=O)C=C(c2cccs2)CC1c1ccccc1C (stereo unspecified)	none
Cc1cccc(-c2nn(-c3ccccc3)cc2C(=O)N2CCN(C3CCS(=O)(=O)C3)CC2)c1 (stereo unspecified)	none (no result: PABP polyA inh, PERK inhibitor, eIF4H inh, M18AAP inhibitor, eIF4E 4G PPI)
COCCn1c(C)cc(/C=C2\NC(=S)N(C)C2=O)c1C	PABP polyA inh 2.8
CCN(CC)c1ccc(C=C(c2nnnn2-c2ccc(C)cc2)c2nnnn2-c2ccc(C)cc2)cc1	eIF4H inh 53.3
Nc1ccc2oc(-c3ccccc3Cl)cc(=O)c2c1O	PABP polyA inh 5.5, eIF4H inh 90
NC(=O)c1ccsc1NC(=O)COC(=O)c1cccnc1Cl	none (no result: PABP polyA inh, PERK inhibitor, eIF4H inh, M18AAP inhibitor, eIF4E 4G PPI)
O=C(NCSc1ccccc1)c1ccccc1	MLLE-PAM2 inh 42 (no result: PABP polyA inh, PERK inhibitor, eIF4H inh, M18AAP inhibitor, eIF4E 4G PPI)
COCc1cccc(-c2csc(C(NC(C)=O)c3cccc(OC)c3)n2)c1 (stereo unspecified)	none (no result: PABP polyA inh, PERK inhibitor, eIF4H inh, M18AAP inhibitor, eIF4E 4G PPI)
C=CCNC(=S)NNC(=O)c1ccc(Br)cc1	none
Cc1ccc(NC2=CC(=O)CC(c3ccco3)C2)c(N)c1 (stereo unspecified)	PABP polyA inh 99.0, eIF4H inh 103.6
O=C(CC1C(=O)NCCN1Cc1ccc(Cl)c(F)c1)NCC1CCOCC1 (stereo unspecified)	eIF4E 4G PPI 90.5
COc1ccc(OCCSCc2nnc(NC(=O)Nc3ccc(Cl)cc3)s2)cc1	none

Source: PubChem
